Data published in the supplement of paper PMC7156485.
± gives the standard deviation of the averaged measurements.

What was measured:
Settings in all cases: concentration: 10 µM; 24 h
HCC1569 [1] = assay: cell number relative to DMSO (% of DMSO); higher = more cells (less growth inhibition / toxicity)
Outline: (§1)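 Compounds were applied at 10 µM for 24 h at 37 °C, in triplicate, to HCC1569 and TDF cells. The cells were then fixed and stained for H1.0, and nuclei were counterstained with DAPI. Nuclear H1.0 intensity or cell number is reported relative to the plate control as a percent, taking the median of replicates. Smoothing for positional effects was applied to HCC1569 values only.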

TDF [2] = assay: as above
Outline: as §1

TDF [3] = assay: H1.0 immunofluorescence intensity relative to DMSO (% of DMSO); higher = stronger H1.0 induction, active = 120 or more
Outline: as §1

HCC1569 [4] = assay: H1.0 immunofluorescence intensity relative to DMSO (% of DMSO); higher = stronger H1.0 induction, active = 140 or more
Outline: as §1
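Wherever H1.0 immunofluorescence intensity relative to DMSO is given: TDF is a line of transformed human dermal fibroblasts of mesenchymal origin.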
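Wherever cell number relative to DMSO is given: TDF denotes transformed human dermal fibroblasts of mesenchymal origin.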

In the case of CC(=O)NC(CS)C(=O)O (stereo unspecified) [N-Acetyl-Cysteine], the cell number (HCC1569 [1]) is reported as 102, the cell number (TDF [2]) is reported as 95.1 and the H1.0 immunofluorescence intensity (TDF [3]) is reported as 96.3 (inactive). For the same compound, the H1.0 immunofluorescence intensity (HCC1569 [4]) was 90.6 (inactive).

Cc1cc(C(C)(C)C)c(O)c(C)c1CC1=NCCN1.Cl [Oxymetazoline.HCl] was tested, and the cell number (HCC1569 [1]) was 102, the cell number (TDF [2]) was 97.8 and the H1.0 immunofluorescence intensity (TDF [3]) was 98.5 (inactive). The H1.0 immunofluorescence intensity (HCC1569 [4]) was 98.2 (inactive).

In the case of Nc1ncnc2c1ncn2C1CCCO1 (stereo unspecified), the cell number (HCC1569 [1]) is reported as 76.9, the cell number (TDF [2]) is reported as 96.4 and the H1.0 immunofluorescence intensity (TDF [3]) is reported as 99 (inactive). For the same compound, the H1.0 immunofluorescence intensity (HCC1569 [4]) was 183 (active).

NC(N)=NCCCCN=C(N)N.O=S(=O)(O)O [Arcaine sulfate] was tested, and the cell number (HCC1569 [1]) was 104, the cell number (TDF [2]) was 107 and the H1.0 immunofluorescence intensity (TDF [3]) was 89 (inactive). The H1.0 immunofluorescence intensity (HCC1569 [4]) was 92.3 (inactive).

CC(CCC(=O)NCCS(=O)(=O)O)C1CCC2C3C(O)CC4CC(O)CCC4(C)C3CC(O)C12C (stereo unspecified) [Taurocholic acid] was tested, and the cell number (HCC1569 [1]) was 101, the cell number (TDF [2]) was 104 and the H1.0 immunofluorescence intensity (TDF [3]) was 97.8 (inactive). For the same compound, the H1.0 immunofluorescence intensity (HCC1569 [4]) was 111 (inactive).

In the case of CNCCCC12CCC(c3ccccc31)c1ccccc12.Cl [Maprotiline.HCl], the cell number (HCC1569 [1]) is reported as 100, the cell number (TDF [2]) is reported as 90.4 and the H1.0 immunofluorescence intensity (TDF [3]) is reported as 94.5 (inactive). The H1.0 immunofluorescence intensity (HCC1569 [4]) was 119 (inactive).

In the case of C[N+](C)(CCCCCC[N+](C)(C)CCCN1C(=O)c2cccc3cccc(c23)C1=O)CCCN1C(=O)c2cccc3cccc(c23)C1=O.[Br-].[Br-], the cell number (HCC1569 [1]) is reported as 100, the cell number (TDF [2]) is reported as 101 and the H1.0 immunofluorescence intensity (TDF [3]) is reported as 97.2 (inactive). The H1.0 immunofluorescence intensity (HCC1569 [4]) was 108 (inactive).

With O=C([O-])Cc1ccccc1Nc1c(Cl)cccc1Cl.[Na+] [Diclofenac sodium] the cell number (HCC1569 [1]) was 109, the cell number (TDF [2]) was 97.8 and the H1.0 immunofluorescence intensity (TDF [3]) was 99.1 (inactive). The H1.0 immunofluorescence intensity (HCC1569 [4]) was 89.9 (inactive).

In the case of CCCC(=O)NCCc1c2n(c3ccc(OC)cc13)Cc1ccccc1-2, the cell number (HCC1569 [1]) is reported as 92.4, the cell number (TDF [2]) is reported as 99.3 and the H1.0 immunofluorescence intensity (TDF [3]) is reported as 97.1 (inactive). The H1.0 immunofluorescence intensity (HCC1569 [4]) was 108 (inactive).

With CCCCCCCCCCCCCCCC(=O)C(F)(F)F the cell number (HCC1569 [1]) was 103, the cell number (TDF [2]) was 108 and the H1.0 immunofluorescence intensity (TDF [3]) was 93.3 (inactive). For the same compound, the H1.0 immunofluorescence intensity (HCC1569 [4]) was 94.4 (inactive).

For O=C(O)c1cn(C2CC2)c2cc(N3CCNCC3)c(F)cc2c1=O [Ciprofloxacin], the cell number (HCC1569 [1]) was 105, the cell number (TDF [2]) was 107 and the H1.0 immunofluorescence intensity (TDF [3]) was 91.7 (inactive). For the same compound, the H1.0 immunofluorescence intensity (HCC1569 [4]) was 102 (inactive).

COC1C=COC2(C)Oc3c(C)c(O)c4c(c3C2=O)C(=O)C(=CNN2CCN(C)CC2)C(=C4O)NC(=O)C(C)=CC=CC(C)C(O)C(C)C(O)C(C)C(OC(C)=O)C1C (stereo unspecified) [Rifampicin] was tested, and the cell number (HCC1569 [1]) was 104.2 ± 0.92, the cell number (TDF [2]) was 106 ± 1.9 and the H1.0 immunofluorescence intensity (TDF [3]) was 94.5 (inactive). For the same compound, the H1.0 immunofluorescence intensity (HCC1569 [4]) was 103 (inactive).

In the case of CN1CCCC1CCOC(C)(c1ccccc1)c1ccc(Cl)cc1 (stereo unspecified) [Clemastine], the cell number (HCC1569 [1]) is reported as 99.4, the cell number (TDF [2]) is reported as 97.3 and the H1.0 immunofluorescence intensity (TDF [3]) is reported as 102 (inactive). For the same compound, the H1.0 immunofluorescence intensity (HCC1569 [4]) was 112 (inactive).

O=C1[N-]C(=O)C(c2ccccc2)(c2ccccc2)N1.[Na+] [Phenytoin sodium] was tested, and the cell number (HCC1569 [1]) was 99.9, the cell number (TDF [2]) was 111 and the H1.0 immunofluorescence intensity (TDF [3]) was 99.8 (inactive). For the same compound, the H1.0 immunofluorescence intensity (HCC1569 [4]) was 103 (inactive).

O=C(c1ccccc1)c1ccc(N2CCOCC2)cc1O [DNA-PK Inhibitor V] was tested, and the cell number (HCC1569 [1]) was 94.7, the cell number (TDF [2]) was 95.7 and the H1.0 immunofluorescence intensity (TDF [3]) was 91.7 (inactive). The H1.0 immunofluorescence intensity (HCC1569 [4]) was 109 (inactive).

For Cc1ccc(C)c(OCCCC(C)(C)C(=O)O)c1 [Gemfibrozil], the cell number (HCC1569 [1]) was 103, the cell number (TDF [2]) was 99.1 and the H1.0 immunofluorescence intensity (TDF [3]) was 91.8 (inactive). The H1.0 immunofluorescence intensity (HCC1569 [4]) was 115 (inactive).

For O.O=P(O)(O)C(O)(Cn1ccnc1)P(=O)(O)O, the cell number (HCC1569 [1]) was 99.2, the cell number (TDF [2]) was 94 and the H1.0 immunofluorescence intensity (TDF [3]) was 94.5 (inactive). For the same compound, the H1.0 immunofluorescence intensity (HCC1569 [4]) was 102 (inactive).

For CC(O)C(CO)NC(=O)C1CSSCC(NC(=O)C(N)Cc2ccccc2)C(=O)NC(Cc2ccccc2)C(=O)NC(Cc2c[nH]c3ccccc23)C(=O)NC(CCCCN)C(=O)NC(C(C)O)C(=O)N1 (stereo unspecified) [Octreotide], the cell number (HCC1569 [1]) was 106, the cell number (TDF [2]) was 98.5 and the H1.0 immunofluorescence intensity (TDF [3]) was 103 (inactive). The H1.0 immunofluorescence intensity (HCC1569 [4]) was 98.9 (inactive).

In the case of CCCCCC(O)C=CC1C(O)CC(O)C1CC=CCCCC(=O)O (stereo not drawn) [8-Epi-prostaglandin F2a], the cell number (HCC1569 [1]) is reported as 102, the cell number (TDF [2]) is reported as 110 and the H1.0 immunofluorescence intensity (TDF [3]) is reported as 96.2 (inactive). For the same compound, the H1.0 immunofluorescence intensity (HCC1569 [4]) was 100 (inactive).
